In all, about 68,000 sequences were measured (“fluorescence intensity (a.u.)”: median about 9,100, highest 2% from about 16,000 on). For the sample, the highest values were picked, then their nearest neighbours and some sequences at random.
molecular target: OsWRKY34 (Oryza sativa, UniProt Q0JBA9 1-250); assay: protein-binding microarray (RPBM); PBS, 2% BSA, 51.3 ng/ul salmon testes DNA, 50 uM zinc acetate, 200 nM TF, 25 C, 1 h; high values mean tight binding; settings: protein: recombinant; tags: N-terminal polyhistidine and DsRed monomer fusion (pET32a); label: CyDye5-dUTP incorporated in the synthesized complementary strand; 3' TTTTT single-stranded linker to array surface; dsDNA, one strand shown
Sequence (Q0JBA9 entry or part of it): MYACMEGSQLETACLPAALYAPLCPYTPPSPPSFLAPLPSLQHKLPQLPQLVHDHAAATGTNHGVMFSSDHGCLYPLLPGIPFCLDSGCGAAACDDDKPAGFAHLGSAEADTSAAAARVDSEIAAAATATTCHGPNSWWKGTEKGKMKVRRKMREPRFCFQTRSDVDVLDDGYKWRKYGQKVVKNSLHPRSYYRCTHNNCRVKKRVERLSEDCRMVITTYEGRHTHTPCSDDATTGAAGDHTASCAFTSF
How it was run: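 A custom Agilent array was converted to double-stranded form by primer extension with Cy5-dUTP and blocked with 2% BSA. Protein at 200 nM in PBS with 2% BSA, salmon testes DNA and 50 µM zinc acetate was applied for 1 h at 25 °C, followed by washing. The proteins were polyhistidine–DsRed N-terminal fusions of transcription factors, expressed in E. coli BL21-CodonPlus and Ni–NTA-purified. The binding signal is per-feature fluorescence intensity (arbitrary units) from an Axon 4000B scanner.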

| Sequence | binding signal |
| --- | --- |
| CATTCTTGTCTGTAGCTTATTTGTTCGTGTTCATTAGTTTCGGAGTCACCTAGTGCAG | 13500 fluorescence intensity (a.u.) |
| GTTAACTTTTTAGCACATGTTTGACCGTTCGTCTTATTCACGGAGTCACCTAGTGCAG | 12600 fluorescence intensity (a.u.) |
| TTAACTTTTTAGTACGTGTTTGACCATTCGTATTATTCAACGGAGTCACCTAGTGCAG | 9020 fluorescence intensity (a.u.) |
| GTTTCCATAGCATTACACTTTTGTAACTATTATTGTTTTGCGGAGTCACCTAGTGCAG | 9760 fluorescence intensity (a.u.) |
| CTTTTTTTCCAACGTTTGACCATTTGTCTTATTCAAAAAACGGAGTCACCTAGTGCAG | 8560 fluorescence intensity (a.u.) |
| TCTTGATTTTTGCATTAGTAGTAGTTGCGTCTTATATTTTCGGAGTCACCTAGTGCAG | 12100 fluorescence intensity (a.u.) |
| TGCAGATATTGGCATCGATTGCTCACTTCAGGTGATTTTTCGGAGTCACCTAGTGCAG | 8060 fluorescence intensity (a.u.) |
| GGGCTGTTATCTCTGATGTGTTTTCTGCCTCTCATGTCATCGGAGTCACCTAGTGCAG | 17000 fluorescence intensity (a.u.) |
| TAATACTCCCTCCGTATTTTAATGTATGATGCCGTTGACTCGGAGTCACCTAGTGCAG | 10600 fluorescence intensity (a.u.) |
| GATCTCTTGCAGCTGCGCATCTGTGCATGCATCCACACTACGGAGTCACCTAGTGCAG | 9260 fluorescence intensity (a.u.) |
| CGCTTCCATCTCTCTCTGTCTCTCTTCTTTTTGACCTCTTCGGAGTCACCTAGTGCAG | 11900 fluorescence intensity (a.u.) |
| GACCTATTTTCGCGATTTTCCCCGGTTGACCACTACTTTTCGGAGTCACCTAGTGCAG | 13100 fluorescence intensity (a.u.) |
| CATTACTTTTTTGGTGGACTTGCAAAAACATGGGCATTTTCGGAGTCACCTAGTGCAG | 8680 fluorescence intensity (a.u.) |
| ACGCCGCCGTTGCACTTCTCTGCACGCCATTGATCCGATCCGGAGTCACCTAGTGCAG | 8480 fluorescence intensity (a.u.) |
| CCACAACACCGCAACACACTGTCCTTGCTTCTTCATTGATCGGAGTCACCTAGTGCAG | 8750 fluorescence intensity (a.u.) |
| ACTTCTACCTTTCGTTTTTCCACGCGCATATGCTTTTTGACGGAGTCACCTAGTGCAG | 20300 fluorescence intensity (a.u.) |
| ATGATAGGTCCTGGACTCACAAGTTATTGAGAACGGCACGCGGAGTCACCTAGTGCAG | 50900 fluorescence intensity (a.u.) |
| TATTTTATCTCACTGGCTATTTCCTATGATTATTTATTTCCGGAGTCACCTAGTGCAG | 11400 fluorescence intensity (a.u.) |
| CGGGCGGATGAGGGGCGGCGATGGGCGGGCAAGGGGCGTGCGGAGTCACCTAGTGCAG | 12500 fluorescence intensity (a.u.) |
| GCAATTGTTCAATATTTTTTTGTGTGTATGTGTTTTTTTTCGGAGTCACCTAGTGCAG | 18200 fluorescence intensity (a.u.) |
| GTCTCAAAAACTCATTCTCCACACGTAATGGATACTTTTGCGGAGTCACCTAGTGCAG | 8800 fluorescence intensity (a.u.) |

| Sequence | binding signal |
| --- | --- |
| GAGATGGAGGTGGAGGTGGTGGAGGGGACGACGATGGTGGCGGAGTCACCTAGTGCAG | 9610 fluorescence intensity (a.u.) |
| CCATCGCTGTCGCCAATTTATATTCTTTCTTAATCTCGACCGGAGTCACCTAGTGCAG | 9220 fluorescence intensity (a.u.) |
| CGGTTGCGGGTGGGCAGCGGCAGCGTCGCCGGCTGGGGCGCGGAGTCACCTAGTGCAG | 9840 fluorescence intensity (a.u.) |
| GTTTATAAACTTAGTCAAACTTGAAACAGTTTGACTTTGACGGAGTCACCTAGTGCAG | 12400 fluorescence intensity (a.u.) |
| CCCACCGTTTCCAAATGTTTGACGCCGTTGACTTTTTATCCGGAGTCACCTAGTGCAG | 31900 fluorescence intensity (a.u.) |
| AAGCCCAACGTGCTTCATCTCTTCTTCTATCTTATCTTCTCGGAGTCACCTAGTGCAG | 8190 fluorescence intensity (a.u.) |
| ATTTCTAGTCATGCCCGATAACCACTCCGGCACGACCACGCGGAGTCACCTAGTGCAG | 8150 fluorescence intensity (a.u.) |
| GTCTCACCGGAGCTCCGCCGCCGCCGCCGCCGTTTTCTCCCGGAGTCACCTAGTGCAG | 25700 fluorescence intensity (a.u.) |
| GTCACCATCAAAATAGCTTCATATCTTCCCTGGAAATTTTCGGAGTCACCTAGTGCAG | 8160 fluorescence intensity (a.u.) |
| CCATTGACTTTTTGTCCAACGTTTGACCATTCGTCTTATTCGGAGTCACCTAGTGCAG | 17000 fluorescence intensity (a.u.) |
| CCCATGTTTTTTTTTCATATTTTGCAATCTTCGGTTTAAACGGAGTCACCTAGTGCAG | 8520 fluorescence intensity (a.u.) |
| GCGCATGGTGTTCGGGAAGAAGTACATCGTCGAGGAGGGGCGGAGTCACCTAGTGCAG | 8540 fluorescence intensity (a.u.) |
| CGGCGGGCGGGAGGGCGGCGTTGATTTCGTTGGGGTTTGCCGGAGTCACCTAGTGCAG | 19100 fluorescence intensity (a.u.) |
| TGTTTTTCCTGTGTTTTGCAATCCTCTGTTTTACACTTACCGGAGTCACCTAGTGCAG | 13000 fluorescence intensity (a.u.) |
| GACCTTTTTTTCTTTTCTTCTTTGTTCTTTGTTGTTCTCTCGGAGTCACCTAGTGCAG | 10700 fluorescence intensity (a.u.) |
| TTTTTCACGGGGATGGGTCGGGGATTGTTGACTGATAAAGCGGAGTCACCTAGTGCAG | 21700 fluorescence intensity (a.u.) |
| TTTGGTTACCGCATTTTTGTGTTCTTCTGTGCAGTTTAGCCGGAGTCACCTAGTGCAG | 8150 fluorescence intensity (a.u.) |
| ATTTTTTTTTGGCATAGTTTGTGTTCACTGCAAAAATCACCGGAGTCACCTAGTGCAG | 9080 fluorescence intensity (a.u.) |
| GGCGGTGGCGGTGACGGTGGAGGTGGAGGCGGTGTGGCATCGGAGTCACCTAGTGCAG | 8420 fluorescence intensity (a.u.) |
| CTTTGCGTCTCCTCCCCTTTCTAATCCACTTTTTATTTTTCGGAGTCACCTAGTGCAG | 9730 fluorescence intensity (a.u.) |
| ATCTGCCTAACGTAAAATGCACTATATTCTGTTTTGTTCTCGGAGTCACCTAGTGCAG | 8370 fluorescence intensity (a.u.) |

| Sequence | binding signal |
| --- | --- |
| CACACCATTTCCTTTTTCTTTAGAAAATATCACACTATCACGGAGTCACCTAGTGCAG | 9060 fluorescence intensity (a.u.) |
| TTTTTCCGTGTGTGTCGTTTCGTTCTTGTTTGTTCGGGTCCGGAGTCACCTAGTGCAG | 12400 fluorescence intensity (a.u.) |
| GTTAGTGTGTGGTTTGTTGCGTGCAGTCAGGTGCACTCGGCGGAGTCACCTAGTGCAG | 11000 fluorescence intensity (a.u.) |
| GGGTGGGTTGATTTGATAGACTTCTTTTGCTTTTGATAAACGGAGTCACCTAGTGCAG | 29100 fluorescence intensity (a.u.) |
| CCATCGGTACCATCTGTTTCGTCTACTTCCTTTGTAATCTCGGAGTCACCTAGTGCAG | 9150 fluorescence intensity (a.u.) |
| GGCCCATCTGACCAAGCCCAGCTCGCGTCGTCGTGTTGATCGGAGTCACCTAGTGCAG | 8930 fluorescence intensity (a.u.) |
| GCAGACAACTCCGTCGCTGTTACTTCCTCTATGCCAAAACCGGAGTCACCTAGTGCAG | 9350 fluorescence intensity (a.u.) |
| GATGAGTGGTGATTGGTGAAGATATCTGGTGGTTTTGGGACGGAGTCACCTAGTGCAG | 8630 fluorescence intensity (a.u.) |
| GTTGGGGTGGAGGGCTGCTCCAGGTGAGAGGGCTGGGCATCGGAGTCACCTAGTGCAG | 9900 fluorescence intensity (a.u.) |
| TCAAAACGGCCCACTCGCCGCCCGCCACGTGTCCGACCCGCGGAGTCACCTAGTGCAG | 8920 fluorescence intensity (a.u.) |
| GGAATTTCTCAGCTCACACGAGTCACGGACCCACCACCACCGGAGTCACCTAGTGCAG | 8960 fluorescence intensity (a.u.) |
| TGTGTGCCTGTTGTCTCATTTGATCTGCCATTTCAGCGCACGGAGTCACCTAGTGCAG | 10700 fluorescence intensity (a.u.) |
| ACAGGAGAGTGATTACTTTTGCATTATTAATTGATGTTGTCGGAGTCACCTAGTGCAG | 8400 fluorescence intensity (a.u.) |
| GCATCCTAACATCCCGCCGAAGGACCTTTTCAACCTCATCCGGAGTCACCTAGTGCAG | 8300 fluorescence intensity (a.u.) |
| ATCATTTGTCTCGCGACGAAAACTTGCGTTGACCACCCACCGGAGTCACCTAGTGCAG | 17500 fluorescence intensity (a.u.) |
| GGTTTCCTCATATGCCCTTGAAAATTTGCTATTCCTCTGTCGGAGTCACCTAGTGCAG | 22700 fluorescence intensity (a.u.) |
| GTGTTTTGCAAGGTTGTTTCTTTACCTTATCTATATACATCGGAGTCACCTAGTGCAG | 9790 fluorescence intensity (a.u.) |
| TCATACATGTGATCACTCACTCACTCTCACACACACTCTCCGGAGTCACCTAGTGCAG | 10100 fluorescence intensity (a.u.) |
| GCATGAGTAGGGGATGGCATTAAAACAGGTTGGTCAGGTGCGGAGTCACCTAGTGCAG | 8920 fluorescence intensity (a.u.) |
